# Reference: PubChem BioAssay AID2521 (Sanford-Burnham Center for Chemical Genomics, 2010)
# In all, about 330,000 compounds went through this assay and about 1,100 (0.33%) were called active. The list comes from a sample in which actives are over-represented; it also holds similar structures and randomly drawn compounds. Values without a mark were called inactive.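 The calls were made as follows: active = inhibition above about 40% at 20 µM (limit read from the data); inactive = the rest.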
# Biological target: Apelin receptor (Homo sapiens) (UniProt P35414)
# Test: antagonists of human apelin receptor APJ, primary screen, CHO-K1 cells, beta-arrestin complementation, luminescence (AID 2521);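 also: cells challenged with 10 nM apelin-13 agonist together with compound; plate controls were apelin-13 plus DMSO wells for no effect and DMSO wells lacking apelin-13 for full effect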
# Conditions: at 20 µM, active compounds read high
# Apelin receptor (Homo sapiens), sequence (P35414 whole entry, looked up): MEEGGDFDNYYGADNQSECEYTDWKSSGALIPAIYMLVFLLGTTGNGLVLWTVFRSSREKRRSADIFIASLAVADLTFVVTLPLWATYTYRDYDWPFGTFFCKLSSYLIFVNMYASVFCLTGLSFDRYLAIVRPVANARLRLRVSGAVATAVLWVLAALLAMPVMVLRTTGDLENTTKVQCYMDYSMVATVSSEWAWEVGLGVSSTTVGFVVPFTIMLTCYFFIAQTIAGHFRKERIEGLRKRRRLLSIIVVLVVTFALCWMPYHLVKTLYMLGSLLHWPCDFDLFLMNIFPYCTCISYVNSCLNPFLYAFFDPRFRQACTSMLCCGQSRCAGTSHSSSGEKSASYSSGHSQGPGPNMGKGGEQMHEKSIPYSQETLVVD
row,Structure (SMILES),inhibition
1,Cc1ccc(C(=O)OC(C)CN2CCOCC2)cc1 (stereo unspecified),-14.4%
2,O=C(Nc1c2c(nn1-c1cccc(Cl)c1)CS(=O)(=O)C2)c1cccs1,-12.4%
3,COc1ccc(C(=O)NCC(=O)N/N=C/c2ccc([N+](=O)[O-])o2)cc1OC,-1.61%
4,O=C(Nc1cc(=O)[nH]c2ncnn12)c1ccccc1Cl,2.3%
5,O=C(NC(=S)Nc1ccc(Cl)c(C(=O)O)c1)c1cncc(Br)c1,35.2%
6,Cc1ccc(/C=N/NC(=S)Nc2cccc(S(=O)(=O)N(C)C)c2)o1,-8.56%
7,Nc1nc(SCC(=O)NNc2c(Cl)cc(Cl)cc2Cl)n[nH]1,-14.8%
8,CCc1ccc2c(c1)C1(NN=C(c3ccccc3)S1)C(=O)N2 (stereo unspecified),43.3% (active)
9,Cc1ccc(S(=O)(=O)N(Cc2ccc(Cl)cc2)c2ccccc2C(=O)NCc2cccnc2)cc1,-7.26%
10,c1ccc2cc(CCCc3cc4ccccc4cn3)ncc2c1,9.5%
11,Cc1cc(Cl)nc(NC(=O)Nc2cccc(Cl)c2)n1,12.4%
12,CCCn1nc2cc(C(=O)NCc3ccccc3)ccc2c1OCC,-8.45%
13,COC(=O)Cc1ccc(OC(=O)C2CCN(S(=O)(=O)c3ccc(OC)c(OC)c3)CC2)cc1,11.3%
14,CN1C=CC=C/C1=C1\SC(=S)N(Cc2ccccc2)C1=O,3.59%
15,O=C(O)C1CCCN(CCC=C(c2ccccc2)c2ccccc2)C1 (stereo unspecified),6.7%
16,Cc1ccc(N=Cc2c(O)n(-c3nccs3)c(=O)c3ccccc23)c(C)c1,-0.923%
17,Cc1cccc(N2CCN(S(=O)(=O)c3ccc4[nH]c(=O)c(=O)[nH]c4c3)CC2C)c1 (stereo unspecified),0.293%
18,COc1cccc(NC(=O)C(=O)c2cn(CC(=O)N3CCOCC3)c3ccccc23)c1,-7%
19,COc1ccc(-n2nc(C(=O)NCC(=O)N3CCC(C(N)=O)CC3)c3ccccc3c2=O)cc1OC,-0.314%
20,Cn1cccc1C(=O)OCC(=O)c1ccc(Br)s1,6.14%
21,Cc1csc(NC(=O)CSc2nnc(-c3cccnc3)o2)n1,14.2%
22,O=S(=O)(NCCc1ccc(F)cc1)c1cccc2cccnc12,9.75%
23,CCN(CC(=O)Nc1ccc(OC)cc1)C(=O)CSCc1ccc(C)cc1,12.9%
24,COc1ccc(-c2csc(NC(=O)COC(=O)Cc3ccc(Cl)cc3Cl)n2)cc1,4.6%

row,Structure (SMILES),inhibition
1,CCCCCCNC(=O)CSc1nccn1Cc1ccccc1,15.6%
2,CCC(=O)c1ccc(OC(=O)/C=C/c2cc(OC)c(OC)c(OC)c2)cc1,20.9%
3,CC(C)(C)OC(=O)C[C@@H]1C/C=C\C[C@@H](CC(=O)NCCO)C(=O)N[C@H](Cc2c[nH]c3ccccc23)COC1=O,0.599%
4,CC1CCCCN1C(=O)CCS(=O)(=O)Cc1ccccc1 (stereo unspecified),11.3%
5,COc1ccc(/C=N/N=C2/C(=O)Nc3ccccc32)cc1O,-11.9%
6,O=C(N=C1SC2CS(=O)(=O)CC2N1c1ccccc1)c1ccccc1 (stereo unspecified),-0.987%
7,Cc1cccc(NC(=S)Nc2ccc(Cl)c(Cl)c2)c1,9.23%
8,O=c1ccc2c(-c3ccccc3S(=O)(=O)O)c3ccc(O)c(O)c3oc-2c1O,49.3% (active)
9,O=C(CSc1cccc2cccnc12)N/N=C/c1cccnc1,41.8% (active)
10,O=C(c1ccccc1Cl)N(Cc1ccccc1F)N1C(=O)CCCC1=O,-12.8%
11,CCOc1ccc(S(=O)(=O)Nc2ccc(S(=O)(=O)Nc3cc(OC)ccc3OC)cc2)cc1,15.7%
12,O=C(c1cccc(-n2cccc2)c1)N1CCN(S(=O)(=O)c2ccc(F)cc2)CC1,-9.43%
13,O=[N+]([O-])c1ccccc1S(=O)(=O)Nc1cccc2cccnc12,53.5% (active)
14,Cc1ccc(N2CCN(S(=O)(=O)c3ccc(F)cc3)CC2)c(C)c1,17.5%
15,CCOC(=O)CN1C(=O)C(=O)c2cc(C)ccc21,-0.658%
16,Cc1ccc(-n2c(C)cc(C(=O)CSc3nnc4ccccn34)c2C)cc1,-19.2%
17,Cc1cc(C=O)c(C)n1-c1ccc(NC2CCCCC2)c([N+](=O)[O-])c1,11.5%
18,COc1ccc(NC(C)=O)cc1NC(=O)CN1CCN(C2c3ccccc3-c3ccccc32)CC1,-6.9%
19,CSCCC(NC(=O)COc1ccccc1)C(=O)OCCOc1ccc(F)cc1 (stereo unspecified),4.85%
20,Cc1nc2cc(NCc3cccs3)ccc2n1C,1.26%
21,O=[N+]([O-])C(=c1ccc2c(c1)N1C3=C(CCCC3)CC3CCCCC31N=2)[N+](=O)[O-] (stereo unspecified),-3.42%
22,S=C(NNC(=S)NC1CC2CCC1C2)NC1CC2C=CC1C2 (stereo unspecified),40.2% (active)
23,O=C(Nc1ccc([N+](=O)[O-])cc1)C1(c2ccccc2)CCOCC1,4.46%
24,CC(C)OC(=O)CN1C(=O)C(=O)c2ccccc21,103% (active)

row,Structure (SMILES),inhibition
1,O=C(NCCS(=O)(=O)NCc1ccc(Cl)cc1)c1ccccc1,-4.12%
2,C[C@H](NC(=O)c1nc[nH]c1C(=O)NCC(=O)OC(C)(C)C)C(=O)OCc1ccccc1,-0.246%
3,Cc1cc2c(c(=O)n1C)C(C(C)C)C(C#N)=C(N)O2 (stereo unspecified),-2.07%
4,CSCCC(NC(=O)COc1ccccc1)C(=O)OCCOc1ccc(Br)cc1 (stereo unspecified),0.665%
5,CN(CC(=O)Nc1ccc(F)c(F)c1F)C(=O)C1CC(=O)N(C2CCCC2)C1 (stereo unspecified),19.9%
6,COc1cc(NS(=O)(=O)c2ccc3ccccc3c2)c2ncccc2c1,65.3% (active)
7,COc1cccc(CNC(=O)C(=O)NCCC2CCCCN2S(=O)(=O)c2ccc(C)cc2)c1 (stereo unspecified),-56.9%
8,CS(=O)(=O)N1CCc2cc(C(=O)Nc3ccccc3)ccc21,6.74%
9,Oc1ccc(N=Nc2nccs2)c(O)c1,47.6% (active)
10,COc1ccc(CNc2cc(C)cc(C)c2)cc1OC,-9.47%
11,CCCNc1ncnc2sc(C)c(C)c12,19.7%
12,COc1ccc(S(=O)(=O)N2CCOCC2)c(C)c1C,3%
13,O=C1Nc2ccc(Br)cc2/C1=N/N=C/C1=C(N2CCOCC2)C(=C\c2ccccc2)/CC1,46.4% (active)
14,O=C1C(Cc2ccc(O)cc2)NC(=S)N1Cc1ccccc1 (stereo unspecified),7.09%
15,COc1cc(/C=N\NC(=O)CNC(=O)c2cccc([N+](=O)[O-])c2)ccc1O,53.6% (active)
16,Cn1cc[n+](C)c1COc1ccc(C=O)cc1,-7.79%
17,COc1ccc(N2CCN(C(=O)CCSCc3ccccc3F)CC2)cc1,-13.7%
18,COc1ccc(-c2csc(Cc3nc(O)cs3)n2)cc1,66.3% (active)
19,COc1ccc(C(=O)NCC(=O)N/N=C/c2cccnc2)cc1,4.23%
20,COc1cccc(CC2(CO)CCN(Cc3cnc(-c4cccc(C)c4)nc3)CC2)c1,-17.4%
21,CC(=O)Nc1ccc(S(=O)(=O)Nc2nc3n(n2)C(c2ccccc2)CC(=O)N3)cc1 (stereo unspecified),-9.74%
22,CCC1Nc2ncnc(N3CCN(c4ccccc4)CC3)c2N(Cc2ccc(Cl)cc2)C1=O (stereo unspecified),85.9% (active)
23,COc1ccc(CCC(=O)c2ccc(OC)cc2)cc1,-11.9%
24,O=C1C=C(c2ccccc2)CCC1,14.7%

row,Structure (SMILES),inhibition
1,O=C(NNc1cc(Cl)ccc1Cl)c1cccnc1Cl,-13.7%
2,CSc1cc(C)n(-c2ccccc2C)c(=S)c1C(C)=O,7.52%
3,CNC(=O)c1sc(NCc2ccccc2OC)nc1C,-1.64%
4,O=C(CCc1nc2ccccc2c(=O)[nH]1)OCC(=O)c1cccc(Cl)c1,46% (active)
5,S=C(NNC(=S)NC1CC2C=CC1C2)NC1CC2C=CC1C2 (stereo unspecified),9.22%
6,CCc1ccc(CNC(=O)C2CCCN(c3nc4ccccc4o3)C2)cc1 (stereo unspecified),-5.94%
7,CC1=C(C(=O)Nc2cc(C)ccn2)C(c2cnn(C)c2)C2=C(CC(c3ccccc3)CC2=O)N1 (stereo unspecified),-2.45%
8,Cc1cc(/C=N/Nc2ccc([N+](=O)[O-])cn2)c(C)n1-c1cccc(C(=O)O)c1,42.4% (active)
9,CC(Oc1ccc(F)cc1)C(=O)Nc1cc(S(=O)(=O)N2CCOCC2)ccc1N1CCN(C)CC1 (stereo unspecified),11.7%
10,Cc1ccc(NC(=S)N(CCCN2CCCC2)Cc2cccn2Cc2ccc(Cl)cc2)cc1,-11.3%
11,O=C(CCl)NNc1cccc(Cl)n1,47.2% (active)
12,CC(C)(C)c1cc(C(=O)NN)n(Cc2ccc(Cl)cc2Cl)n1,-15%
13,C=CCOc1ccc(/C=C/C(=O)OCC(=O)NC2CCCCCC2)cc1,-9.63%
14,COc1cccc(C(=O)N/N=C(\C)c2cccc(NC(=O)c3ccc(F)cc3)c2)c1OC,-21.2%
15,CC(C)C(=O)N1CC(=O)Nc2ccc(F)cc2C1c1ccc(F)cc1 (stereo unspecified),5.88%
16,Cc1ccc(OCCCC(=O)Nc2ccc(N3CCOCC3)cc2)cc1,11.8%
17,COc1ccccc1NC(=O)c1c(Br)cnn1C,-0.0339%
18,CN(C)S(=O)(=O)c1cccc(NC(=S)NCc2ccc3c(c2)OCO3)c1,3.11%
19,O=C(O)CC1S/C(=N\N=C/c2ccccc2O)N(c2ccc(O)cc2)C1=O (stereo unspecified),-8.74%
20,Cc1cccc(-n2c(O)c(C=Nc3ccccc3N)c(=O)[nH]c2=O)c1,55.5% (active)
21,CC1CCN(C(=O)c2cc3nc(C4CC4)cc(C(F)(F)F)n3n2)CC1,1.74%
22,O=C1/C(=C/c2coc3ccc(O)cc3c2=O)SC(=S)N1c1ccccc1,29.3%
23,CCOC(=O)C(CCOc1cccc(CC)c1)C(=O)OCC,0.162%
24,Cc1cnc(NC(=O)c2ccccn2)s1,9.6%
